# According to PubChem BioAssay:
# Activity calls are given as the source filed them.
# Key:
# [1] = E. coli DRC41 culture turbidity changes, primary screen, E. coli filamentation inducer project, strain DRC41, OD650, 48 h (AID 1152);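 also: E. coli MC1000 strain DRC41 lacking acrAB efflux pump and sulA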; settings: E. coli DRC41 (acrAB sulA), higher = more signal, called active from +8 up or from −8 down
# [2] = small-molecule binders of probe aLefty1, primary screen, biochemical, small-molecule microarray, 635/667 nm fluorescence (AID 1153); settings: higher = more signal;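 also: score merges spot fluorescence with signal-to-noise ratio from the scanned slide images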
# [3] = PSAC antagonists in infected red cells, primary screen, cell-based, P. falciparum Indochina, OD700, 1 h (AID 1154); settings: P. falciparum Indochina infected RBC osmotic lysis, higher = more signal, called active from +8 up or from −8 down
# [4] = PSAC antagonists in infected red cells, primary screen, cell-based, P. falciparum Indochina, OD700, 2 h (AID 1155);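 also: lysis reports solute entry through the parasite surface anion channel PSAC; channel blockers reduce lysis of infected cells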; settings: P. falciparum Indochina infected erythrocytes, osmotic lysis OD700; higher = more signal, called active from +8 up or from −8 down
# [5] = osmotic lysis modulators in infected erythrocytes, primary screen, PSAC antagonist project, cell-based, P. falciparum Indochina, OD700, 3 h (AID 1156); settings: higher = more signal, called active from +8 up or from −8 down
# [6] = PSAC antagonists in infected red cells, primary screen, cell-based, P. falciparum Indochina, OD700, 18 h (AID 1157); settings: P. falciparum Indochina infected erythrocytes, osmotic lysis OD700, 18 h; higher = more signal, called active from +8 up or from −8 down
# [7] = modulators of S6 phosphorylation in cells, primary screen, cell-based, A549, cytoblot, luminescence, serum-stimulated (AID 1158); settings: A549 phospho-S6 cytoblot, 5 h, higher = more signal;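 also: serum-stimulated A549 lung adenocarcinoma cells; signal is phosphorylated S6 detected by cytoblot immunostaining with HRP secondary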
# [8] = biological target: NADPH oxidase 2 (Homo sapiens) (UniProt P04839); test: NOX2-dependent H2O2 signal modulators, primary screen, NOX inhibitor project, cell-based, HEK293-NOX2, PMA-stimulated, Amplex Red fluorescence (AID 1159); settings: 45 min, higher = more signal, called active from +8 up or from −8 down; also: test concentration not given here
# NADPH oxidase 2 (Homo sapiens), sequence (P04839 whole entry, looked up): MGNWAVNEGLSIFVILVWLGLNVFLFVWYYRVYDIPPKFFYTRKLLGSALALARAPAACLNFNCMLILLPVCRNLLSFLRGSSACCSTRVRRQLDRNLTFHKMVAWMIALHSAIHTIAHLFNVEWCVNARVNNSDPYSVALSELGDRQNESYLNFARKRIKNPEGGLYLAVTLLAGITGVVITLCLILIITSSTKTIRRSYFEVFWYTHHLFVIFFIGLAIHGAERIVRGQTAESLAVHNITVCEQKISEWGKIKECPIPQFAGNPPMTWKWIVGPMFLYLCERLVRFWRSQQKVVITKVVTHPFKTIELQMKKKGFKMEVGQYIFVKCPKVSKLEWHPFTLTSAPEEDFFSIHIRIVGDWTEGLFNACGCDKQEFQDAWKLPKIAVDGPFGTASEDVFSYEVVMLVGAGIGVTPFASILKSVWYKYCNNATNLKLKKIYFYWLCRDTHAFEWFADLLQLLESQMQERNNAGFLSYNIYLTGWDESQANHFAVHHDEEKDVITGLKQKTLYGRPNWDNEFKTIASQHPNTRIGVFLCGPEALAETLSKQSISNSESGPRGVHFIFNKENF
# [9] = biological target: NADPH oxidase 4 (Homo sapiens) (UniProt Q9NPH5); test: NOX4-dependent H2O2 signal modulators, primary screen, NOX inhibitor project, cell-based, HEK293-NOX4, tetracycline-induced, Amplex Red fluorescence (AID 1160); settings: 45 min, higher = more signal, called active from +8 up or from −8 down
# NADPH oxidase 4 (Homo sapiens), sequence (Q9NPH5 whole entry, looked up): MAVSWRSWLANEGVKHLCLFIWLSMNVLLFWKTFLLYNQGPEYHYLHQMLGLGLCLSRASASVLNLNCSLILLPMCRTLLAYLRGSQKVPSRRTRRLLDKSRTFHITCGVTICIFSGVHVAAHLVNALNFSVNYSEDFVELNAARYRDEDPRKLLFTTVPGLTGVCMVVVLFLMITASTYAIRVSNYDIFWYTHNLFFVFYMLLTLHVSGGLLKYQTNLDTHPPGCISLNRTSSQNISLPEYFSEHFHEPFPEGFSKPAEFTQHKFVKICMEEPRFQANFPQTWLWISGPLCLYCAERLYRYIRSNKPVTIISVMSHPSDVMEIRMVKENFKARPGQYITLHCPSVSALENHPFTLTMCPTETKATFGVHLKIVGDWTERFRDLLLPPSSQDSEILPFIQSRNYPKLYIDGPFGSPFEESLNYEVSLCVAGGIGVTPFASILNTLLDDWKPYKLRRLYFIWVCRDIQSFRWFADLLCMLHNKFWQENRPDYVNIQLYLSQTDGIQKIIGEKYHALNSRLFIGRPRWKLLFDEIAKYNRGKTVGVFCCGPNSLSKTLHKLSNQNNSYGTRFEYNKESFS
# [10] = biological target: NADPH oxidase 5 (Homo sapiens) (UniProt Q96PH1); test: NOX5-dependent H2O2 signal modulators, primary screen, NOX inhibitor project, cell-based, HEK293-NOX5, Amplex Red fluorescence (AID 1161); settings: HEK293-NOX5, ionomycin, 45 min, higher = more signal
# NADPH oxidase 5 (Homo sapiens), sequence (Q96PH1 whole entry, looked up): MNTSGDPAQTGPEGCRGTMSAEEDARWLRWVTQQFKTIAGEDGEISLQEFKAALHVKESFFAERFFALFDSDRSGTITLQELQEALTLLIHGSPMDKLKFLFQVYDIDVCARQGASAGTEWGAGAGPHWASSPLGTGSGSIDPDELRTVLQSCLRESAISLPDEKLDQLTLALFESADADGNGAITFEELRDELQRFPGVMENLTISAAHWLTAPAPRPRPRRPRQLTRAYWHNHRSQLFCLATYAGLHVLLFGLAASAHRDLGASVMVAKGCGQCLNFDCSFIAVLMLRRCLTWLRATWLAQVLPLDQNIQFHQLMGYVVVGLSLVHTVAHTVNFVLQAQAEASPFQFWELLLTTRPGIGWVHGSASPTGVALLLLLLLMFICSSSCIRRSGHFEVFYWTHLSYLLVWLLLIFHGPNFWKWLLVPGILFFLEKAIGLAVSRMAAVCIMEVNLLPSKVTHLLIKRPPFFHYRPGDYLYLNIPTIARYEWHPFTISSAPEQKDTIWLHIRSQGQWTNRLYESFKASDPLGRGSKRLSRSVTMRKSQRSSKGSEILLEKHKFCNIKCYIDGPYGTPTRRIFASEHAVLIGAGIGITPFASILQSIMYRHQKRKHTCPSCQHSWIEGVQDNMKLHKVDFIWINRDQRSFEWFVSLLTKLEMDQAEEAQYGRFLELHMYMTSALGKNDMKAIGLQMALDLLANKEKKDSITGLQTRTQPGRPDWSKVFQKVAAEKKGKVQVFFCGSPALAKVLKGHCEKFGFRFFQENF
# [11] = A549 cell viability effects, profiling panel, calcein-AM fluorescence, 48 h, basal (AID 1162); settings: higher = more signal; also: test concentration not given here
# [12] = adipocyte viability effects, profiling panel, cell-based, 3T3-L1 adipocytes, calcein-AM fluorescence, 48 h, basal (AID 1163); settings: 3T3-L1 adipocytes viability, higher = more signal; also: test concentration not given here
# [13] = HepG2 cell viability effects, profiling panel, calcein-AM fluorescence, 48 h, basal (AID 1164); settings: higher = more signal; also: test concentration not given here
# [14] = MM1S cell viability effects, profiling panel, calcein-AM fluorescence, 48 h, basal (AID 1165); settings: higher = more signal;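 also: viability of MM1S multiple myeloma cells under basal unstimulated conditions; test concentration not given here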
# [15] = basal RPMI8226 viability, no added stimulus, profiling panel, cell-based, calcein-AM fluorescence, 48 h, PK04 Diversity Set (AID 1166); settings: RPMI8226 myeloma viability, higher = more signal;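 also: cells grown under basal conditions without added stimulus; test concentration not given here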
# [16] = basal HepG2 mitochondrial membrane potential changes, profiling panel, cell-based, JC-1 fluorescence, 24 h, 100 nL compound (AID 1167); settings: higher = more signal; also: test concentration not given here
# [17] = basal 3T3-L1 adipocyte mitochondrial potential changes, profiling panel, cell-based, JC-1 fluorescence, 3T3-L1 adipocytes, 24 h, 100 nL compound (AID 1168); settings: JC-1 mitochondrial fluorescence, higher = more signal, called active from +8 up or from −8 down; also: test concentration not given here
# [18] = basal RPMI8226 mitochondrial membrane potential changes, profiling panel, cell-based, JC-1 fluorescence, 24 h, 100 nL compound (AID 1169); settings: RPMI8226 myeloma, JC-1 mitochondrial potential fluorescence, higher = more signal; also: test concentration not given here
# [19] = basal MM1S mitochondrial membrane potential changes, profiling panel, cell-based, JC-1 fluorescence, 24 h, 100 nL compound (AID 1170); settings: higher = more signal; also: test concentration not given here
# [20] = A549 lung cancer cell viability effects, profiling panel, resazurin fluorescence, 24 h, PK04 Diversity Set (AID 1171); settings: higher = more signal, called active from +8 up or from −8 down; also: test concentration not given here
SMILES,z-score [1],composite z-score [2],z-score [3],z-score [4],z-score [5],z-score [6],z-score [7],z-score [8],z-score [9],z-score [10],z-score [11],z-score [12],z-score [13],z-score [14],z-score [15],z-score [16],z-score [17],z-score [18],z-score [19],z-score [20]
COc1ccc(C(=O)Nc2ccc(CN3C(=O)[C@@]4(O[C@@H](CC(=O)N(CCO)Cc5ccccc5)[C@H]([Si](C)(C)c5ccc(OC)cc5)[C@H]4C)c4ccccc43)cc2)cc1,1.73 (inactive),-0.115,16.6 (active),2.82 (inactive),0.467 (inactive),-0.236 (inactive),1.21,1.06 (inactive),1.39 (inactive),2.59,-0.86,1.4,-1.04,-0.507,-1.47,0.656,0.816 (inactive),-0.931,-0.493,-0.861 (inactive)
C=CCNC(=O)[C@@H]1[C@H]2C(=O)O[C@H](c3ccccc3)[C@H](c3ccccc3)N2[C@H](c2ccc(OCCO)cc2)[C@@]12C(=O)N(C(=O)OCCOC)c1ccccc12,0.127 (inactive),0.258,3.15 (inactive),1.27 (inactive),-0.947 (inactive),0.442 (inactive),-0.296,0.406 (inactive),0.789 (inactive),-0.0693,-0.514,0.484,0.332,0.374,-0.562,2.15,0.89 (inactive),-1.05,0.332,-0.0659 (inactive)
CCCCCN1CC=CC23O[C@@H]4/C=C\CCCOC(=O)C4[C@H]2C(=O)N(CCO)[C@@H]3C1=O (stereo not given in full),3.1 (inactive),-0.103,0.592 (inactive),0.177 (inactive),-0.608 (inactive),-0.776 (inactive),1.48,0.88 (inactive),0.261 (inactive),2.19,0.415,1.64,0.0134,1.59,0.218,-0.242,-0.428 (inactive),0.699,-0.307,-0.231 (inactive)
CC(C)(C)OC(=O)CC[C@]1(C(=O)N2CCOCC2)COC(c2ccc(OCCCO)cc2)=N1,1.54 (inactive),0.0429,20.8 (active),4.54 (inactive),0.384 (inactive),1.18 (inactive),0.359,-1.16 (inactive),0.324 (inactive),-1.06,0.204,-0.492,1.26,0.571,-0.785,2.31,-0.305 (inactive),-0.44,-0.143,0.216 (inactive)
CC(C)c1ccc(NN2C(C(O)C3=C[C@H]4C[C@@H](C3)C4(C)C)C=CC3C(=O)N(c4ccccc4)C(=O)C32)cc1 (stereo not given in full),-0.736 (inactive),0.587,1.8 (inactive),1.13 (inactive),0.0675 (inactive),1.37 (inactive),-0.578,-0.843 (inactive),-3.08 (inactive),-1.62,0.0464,-0.395,0.165,-1.16,-1.04,-2.56,-0.401 (inactive),-0.366,0.758,-0.186 (inactive)
C=C(COC)C(=O)CC[C@H](OC(C)=O)c1ccccc1OCCO,0.618 (inactive),-0.176,1.91 (inactive),-0.291 (inactive),0.537 (inactive),-1.49 (inactive),1.2,-1.57 (inactive),0.456 (inactive),-1.41,0.0878,2.22,-0.699,-3.39,-1.97,1.61,0.862 (inactive),-0.699,-1.18,-0.164 (inactive)
C[N+](C)(C)CCCC[C@@H]1NC(=O)[C@H]2C[C@@H](C(=O)NCCCCCN)[C@@H](c3ccc(O)cc3)N2C1=O,0.108 (inactive),0.14,0.105 (inactive),0.0643 (inactive),-3.73 (inactive),-0.0429 (inactive),-0.0286,0.081 (inactive),-0.0444 (inactive),0.204,2.02,0.727,-0.224,-1.68,-0.145,1.66,-0.359 (inactive),0.144,-0.292,0.78 (inactive)
COc1ccc([Si](C)(C)[C@H]2[C@H](CC(=O)N(CCO)Cc3ccccc3)O[C@@]3(C(=O)N(c4ccccc4)c4ccccc43)[C@@H]2C)cc1,-0.79 (inactive),-0.0603,26.5 (active),12.9 (active),0.495 (inactive),2.04 (inactive),0.297,-0.0743 (inactive),0.689 (inactive),-1.65,-3.41,-1.38,-4.61,-2.69,-4.38,-2.35,0.938 (inactive),-1.11,-2.27,-3.43 (inactive)
COc1ccc(C(=O)Nc2cccc(CN3C(=O)[C@]4(O[C@H](CC(=O)N(CCO)Cc5ccccc5)[C@@H]([Si](C)(C)c5ccc(OC)cc5)[C@@H]4C)c4ccccc43)c2)cc1,0.556 (inactive),0.0892,4.41 (inactive),0.614 (inactive),0.0064 (inactive),0.795 (inactive),0.805,0.936 (inactive),0.871 (inactive),3.51,-0.983,0.385,-0.801,-0.829,-3.92,0.52,1.3 (inactive),-0.877,-1.51,-1.51 (inactive)
